# Screening data from PubChem.
# HepG2 viability = HepG2 cytotoxicity, counter-screen for TGF-b inhibitors; HepG2 CAGA-GFP viability, ATP luminescence, 18 h; Potency, µM (doses to about 46.1 µM), for inactives: at the top dose activity change, negative = cytotoxicity, usual class: cytotoxic; 410,000 tested, 0.76% active
#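 HepG2 CAGA-GFP cells (1000/well, DMEM with 1% FBS) received compound, then TGF-beta at 500 pg/mL final, and were incubated 18 hours at 37 degrees C. Viability was read by CellTiter-Glo luminescence. Media-only wells were set as complete cell-killing and DMSO as no toxicity.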
# HT1080NT lethal = kills 2HG-producing HT-1080-NT fibrosarcoma cells; HT-1080-NT fibrosarcoma viability, CellTiter-Glo ATP luminescence, 48 h; Potency, µM (top dose mostly 46.1 µM), inactives show at the highest dose activity, negative = less viability, actives largely listed as cytotoxic; 360,000 tested, 1.6% active;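 further: NT is the 2HG producing partner of a matched IDH1 knockdown line; 0% = DMSO-treated cells and -100% = media-only wells without cells; nearly all actives have a fitted effect of over 55% in size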
#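 Viability of the 2HG-overproducing fibrosarcoma line after 48 hours of compound exposure at 37 degrees C was determined by luminescence with CellTiter-Glo, and concentration-effect curves were then fitted and categorized.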
# S2 tox = viability counter-screen for ATXN expression inhibitors; S2 cells (HEK-293 line with an ATXN2-luciferase reporter) viability, CellTiter-Fluor protease fluorescence, 24 h; Potency, µM (titrated, usually from 56.7 µM), most hits filed as cytotoxic; 400,000 tested, 0.49% active; further: nearly all actives have a fitted effect of over 40% in size
# ATXN2 expr inh = inhibitors of ATXN2 expression; Potency, µM (top dose mostly 57 µM), for inactives: at the top dose activity change, negative = inhibition, usual class: inhibitors; HEK-293 ATXN2-luciferase reporter, luminescence, 24 h; 360,000 tested, 0.72% active; AID 1745845; further: on the % scale 0 is the no-effect control and ±100 the full control effect; nearly all actives have a fitted effect of over 55% in size
#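 ATXN2-luciferase reporter cells (luciferase flanked by upstream and downstream ATXN2 gene portions) were treated 24 h at 37 °C with compounds at up to 57 uM. SteadyGlo luminescence gave expression; GF-AFC fluorescence gave viability.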
# TGFb inhibitor = blocks TGF-b signaling | Potency, µM (top dose mostly 46.1 µM), for inactives: top-dose activity, negative = inhibition, actives largely listed as inhibitors | 410,000 tested, 1.2% active | AID 588855 | HepG2 CAGA-GFP TGF-b/SMAD3 reporter, GFP fluorescence, 18 h; TGF-beta stimulated, 500 pg/mL final; further: on the % scale 0 is the no-effect control and ±100 the full control effect; nearly all actives have a fitted effect of over 65% in size
#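 Inhibition of TGF-beta-driven CAGA-GFP reporter expression in HEPG2 cells is measured by cellular GFP fluorescence after 18 h stimulation with 500 pg/mL recombinant TGF-beta in 1% FBS medium at 37 degrees C.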
# HT1080 IDH1KD tx = toxicity to HT-1080 IDH1 knockdown cells (counter line). HT-1080 IDH1 knockdown viability, ATP luminescence, 48 h. Potency, µM (highest dose often 46.1 µM), for the others: top-dose activity, negative = toxicity, actives largely listed as cytotoxic. 360,000 tested, 2% active;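 further: 0% = DMSO wells and -100% = cell-free medium wells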
#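 In this qHTS, HT-1080 cells depleted of IDH1 are exposed for 48 h at 37 °C to compound titrations. Toxicity is scored from CellTiter-Glo luminescence, with DMSO as full viability and medium alone as none.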
# * marks the source's active call; other numbers are inactive results; i = inactive; ? = inconclusive; . = no result given; ! = not confirmed by another sample; [ ] = dose if it differs, or a comment. This is a sample that favours compounds with a hit; in the whole collection about 3.8% have one here. The call rests on the fitted dose curve; in most records, active means well fitted curve in the direction sought with a large enough effect; inconclusive means small, poorly fitted or top-dose-only effect, or another doubt; inactive means no such curve, though single readings can be large; an effect the other way counts as inactive or inconclusive. Potency means the concentration at half of the fitted maximal effect.
SMILES,HepG2 viability,HT1080NT lethal,S2 tox,ATXN2 expr inh,TGFb inhibitor,HT1080 IDH1KD tx
COc1ccc(C2c3c(-c4ccccc4O)n[nH]c3C(=O)N2Cc2ccco2)cc1 (stereo not drawn),-21%,?,?,-1%,?,?
CC(=O)c1ccc(C(=O)Nc2nnc(-c3ccc(Cl)cc3)o2)cc1,-4%,?,i,?,3%,?
Cn1c(CCNC(=O)c2ccco2)nc2cc(NC(=O)c3ccco3)ccc21,-2%,3%,i,34%,20%,1%
CCC(=O)NNc1ccc(Br)cc1,0%,3.7µM*,i,-19%,-8%,4.1µM*
COc1ccc(-n2c(CNC(=O)c3ccccc3C(F)(F)F)nnc2SC)cc1,.,.,i,.,.,.
O=C1C2CC=CCC2C(=O)N1Cc1ccccc1 (stereo not drawn),-18%,-4%,i,5%,1%,2%[9.24 µM]
Cc1ccc(NS(=O)(=O)c2ccc(NC(=O)CSc3ccc(Cl)cc3)cc2)c(C)c1,-19%,16µM*,?,-24%,-20%,?
O=c1oc2ccc(F)cc2cc1-c1nc(-c2cccs2)no1,3%,.,.,.,1%,.
O=C(CSc1nc2nc(-c3cccs3)cc(C(F)(F)F)c2c(=O)[nH]1)Nc1c(F)c(F)c(F)c(F)c1F,-18%,12µM*,i,?,-16%,-11%
COc1ccccc1-c1ccnc(-n2ncc(C(=O)N(C)CCc3ccccn3)c2C)n1,.,.,i,.,.,.
CC(C)CNC(=O)c1cn(C2CCN(Cc3nc4ccccc4s3)CC2)nn1,.,.,i,.,.,.
COc1cc(/C=C2/CC/C(=C/c3ccc(O)c(OC)c3)C2=O)ccc1O,-33%,18µM*,i,-3%,-7%,21µM*
CCOCCOC(=O)c1[nH]c2c(c1C)C(=O)CC(c1ccc(N(C)C)cc1)C2 (stereo not drawn),25%,1%,i,-19%,9%,?
O=S(=O)(Cc1ccccc1)NCc1cccnc1,-2%,7%[9.24 µM],i,0%,?,0%
CC(=O)c1ccc(NC(=O)CSc2nc(C3CCCC3)nc3c2c(=O)n(C)c(=O)n3C)cc1,0%,.,?,-2%,-2%,.
CC1C(=O)N(Cc2cn(CCC3OCCO3)nn2)CCS(=O)(=O)N1Cc1ccc(-c2ccc(Cl)cc2)cc1 (stereo not drawn),-24%,?,32µM*,?,?,?
CCOc1ccccc1NC(=O)CN1C(=O)CC(c2ccc(OC)c(OC)c2)Sc2ccccc21 (stereo not drawn),-23%,.,?,?,-3%,.
CC(C)(C)c1ccc(Oc2ccc(N)cn2)cc1,4%,-1%,i,9.5µM*,?,-23%
CC(C)(C)c1ccc(Cn2cnc3c(cnn3C(C)(C)C)c2=O)cc1,-18%,.,.,.,7%,.
Fc1cc(-c2cccc3ncc(-c4cnn(C5CCNCC5)c4)nc23)cc(F)c1CN1CCOCC1,.,.,.,24µM*,.,.
COc1cccc(NC(=O)COc2cccc(-n3cnnn3)c2)c1,8%,5%,i,-19%,13%,6%
COC(=O)N1C(=O)[C@](c2ccccc2)(C(C)C)N1C(=O)OC,-38%,-1%,?,-1%,-49%,0%
COc1ccc(Nc2nc3ccccc3nc2NS(=O)(=O)c2ccc(NC(C)=O)cc2)cc1,16%,-19%,i,24%,-29%,3%
CCC(C)C(C(=O)OCC[N+](C)(CC)CC)c1ccccc1 (stereo not drawn),.,.,i,.,.,.
O=C(N/N=C/c1ccc([N+](=O)[O-])s1)c1ccccc1,13µM*,-10%,i,?,11µM*,-13%
SMILES,HepG2 viability,HT1080NT lethal,S2 tox,ATXN2 expr inh,TGFb inhibitor,HT1080 IDH1KD tx
O=C(/C=C/c1ccc([N+](=O)[O-])s1)N1CCN(c2ccccc2)CC1,-58%,-1%,?,.,?,0%
Cc1ccc2[nH]cc(C(=O)CCl)c2c1,-105%,16µM*,?,?,?,21µM*
COc1ccc(CCNC(=S)Nc2ccc(C(C)C)cc2)cc1,-72%,-21%,i,.,16µM*,-6%
NC(=S)N/N=C1/CCSc2ccc3ccccc3c21,-20%,26µM*,i,-19%,?,?
Cc1ccc(-n2ncc(C(=O)NCCCN3CCCCC3)c2C2CCN(C(=O)OC(C)(C)C)CC2)cc1,-27%,.,.,.,-6%,.
COc1ccccc1NC(=O)CSc1nnc(NC(=O)Nc2ccc(C)cc2)s1,-54%,.,.,.,5.6µM*,.
Cc1ccc(C)c(NC(=O)CSc2nc(-c3ccccc3)cc(=O)[nH]2)c1,-5%,.,.,.,-24%,.
COc1cc(OC)cc(-c2c(-c3cccs3)c3cc(-c4ccn[nH]4)ccc3n2C)c1,-6%,?,?,?,16µM*,?
CN(c1cccc(NC(=O)c2ccc(N(C)S(=O)(=O)c3ccccc3)cc2)c1)S(C)(=O)=O,-4%,-16%,?,.,-25%,?
O=C1CCCCN1CCC(=O)N1CCOc2ccc(C(O)C3CCCCC3)cc2C1 (stereo not drawn),.,.,i,.,.,.
CCCOc1ccc(CN(C(=O)c2nc(SC(C)C)ncc2Cl)C2CCS(=O)(=O)C2)cc1 (stereo not drawn),-11%,.,i,-2%,-12%,.
C/C(=N\OCc1cccc(C(=O)O)c1)c1ccc(Cl)cc1,0%,4%,i,2.8µM*,5%,-3%
